Reference: PubChem BioAssay (NCI)
Compounds without any hit were thinned out: in the full panel of roughly 83,000, 20% have a hit.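 Negative percent growth values reflect cell death: -40 means 40% of the cells present at the start died, and -100 means all died.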

Experiments:
Test in all cases: NCI-60 one-dose screen, 48 h (100 = growth as untreated, 0 = no growth, -100 = all killed)
Conditions in all cases: 10 µM unless noted; active = growth percent below 10; inactive = the rest
[1] = test system: SK-MEL-2 melanoma
[2] = test system: EKVX NSCLC
[3] = test system: SN12C renal
[4] = test system: UO-31 renal
[5] = test system: TK-10 renal
[6] = test system: ACHN renal
[7] = test system: CAKI-1 renal
[8] = test system: A498 renal
[9] = test system: CCRF-CEM leukemia
[10] = test system: MOLT-4 leukemia
[11] = test system: SR leukemia
[12] = test system: RPMI-8226 leukemia
[13] = test system: OVCAR-8 ovarian
[14] = test system: OVCAR-5 ovarian
[15] = test system: SK-OV-3 ovarian
[16] = test system: IGROV1 ovarian
[17] = test system: OVCAR-3 ovarian
[18] = test system: HS 578T breast
[19] = test system: NCI/ADR-RES ovarian
[20] = test system: OVCAR-4 ovarian

Measured: growth

CC(C)(C)NCCC(O)c1cc(C(F)(F)F)nc2c(C(F)(F)F)cccc12 (stereo not drawn)
inactive: [1] 102% | [2] 86.7% | [3] 84.7% | [4] 45.7% | [5] 82.9% | [6] 67.2% | [7] 75.4% | [8] 33.3% | [9] 94.5% | [10] 89.6% | [11] 121% | [12] 95.7% | [13] 83.6% | [14] 77.8% | [15] 89.3% | [16] 71.7% | [17] 75.9% | [18] 65.5% | [19] 84.6%

O=C(c1ccccc1)c1ccc(-c2ccc(O)cc2)cc1
inactive: [1] 59.1% | [2] 64.5% | [3] 83.2% | [4] 45.2% | [5] 68.7% | [6] 50.4% | [7] 103% | [8] 65.1% | [9] 60.7% | [10] 120% | [11] 177% | [13] 82.8% | [14] 108% | [20] 45.6% | [16] 25.9% | [17] 85.8% | [18] 104% | [19] 44.5%

NCC(O)C(O)C(O)C(O)CO (stereo not drawn)
inactive: [1] 96.4% | [2] 102% | [3] 96.2% | [4] 93.2% | [5] 88.5% | [6] 105% | [7] 88.6% | [8] 98.6% | [9] 89.8% | [10] 101% | [11] 96.6% | [13] 100% | [14] 107% | [20] 103% | [15] 86.1% | [16] 101% | [17] 101% | [18] 97.1% | [19] 102%

CCCCCC(=O)OCCC1CCCCC1
inactive: [1] 106% | [2] 108% | [3] 97.2% | [4] 92.2% | [5] 99% | [6] 107% | [7] 103% | [8] 79.3% | [9] 83.8% | [10] 95.7% | [11] 88.9% | [12] 103% | [13] 104% | [14] 105% | [20] 101% | [16] 108% | [17] 95.3% | [18] 89.7% | [19] 103%

O=c1cc(C(F)(F)F)[nH]c(=S)[nH]1
inactive: [1] 111% | [2] 95% | [3] 95% | [4] 87.3% | [5] 97.7% | [6] 108% | [7] 88% | [8] 139% | [9] 119% | [10] 105% | [11] 91.7% | [12] 111% | [13] 105% | [14] 102% | [20] 107% | [16] 105% | [17] 120% | [19] 109%

CCC12OC(COc3ccccc3)CN1CCN2c1ccccc1 (stereo not drawn)
inactive: [1] 99.4% [100 µM] | [2] 95.2% [100 µM] | [3] 96.1% [100 µM] | [4] 75.2% [100 µM] | [5] 146% [100 µM] | [6] 97.3% [100 µM] | [7] 89% [100 µM] | [8] 107% [100 µM] | [9] 101% [100 µM] | [10] 94.5% [100 µM] | [11] 96.9% [100 µM] | [12] 94.4% [100 µM] | [13] 96.5% [100 µM] | [14] 98% [100 µM] | [20] 95.5% [100 µM] | [16] 93.4% [100 µM] | [17] 110% [100 µM] | [18] 99.1% [100 µM] | [19] 100% [100 µM]

COc1cc(-c2ccc(NC(=O)CC(C)=O)c(OC)c2)ccc1NC(=O)CC(C)=O
inactive: [1] 108% | [2] 108% | [3] 104% | [4] 86.3% | [5] 115% | [6] 88.6% | [7] 97% | [8] 110% | [9] 100% | [10] 89.5% | [11] 93.7% | [12] 95.2% | [13] 94.8% | [14] 98.3% | [15] 101% | [16] 112% | [17] 110% | [18] 117% | [19] 95.2%

OC1Cc2ccccc2C1
inactive: [1] 107% | [2] 99.9% | [3] 104% | [4] 97.5% | [5] 95.9% | [6] 98.3% | [7] 103% | [8] 82.9% | [9] 98.1% | [10] 98.9% | [11] 94.6% | [13] 103% | [14] 95.4% | [20] 110% | [15] 111% | [17] 104% | [18] 96% | [19] 93.9%

Nc1ncnc2c1ncn2C1OC(CO)C2OC21 (stereo not drawn)
inactive: [1] 95.2% | [2] 105% | [3] 95.7% | [4] 100% | [5] 99% | [6] 116% | [7] 106% | [8] 85.4% | [9] 105% | [10] 111% | [11] 112% | [12] 103% | [13] 98.7% | [20] 109% | [15] 105% | [16] 111% | [17] 106% | [18] 98.9% | [19] 110%
